Calls of active or inactive are those of the source. Calls come from the whole dose curve.
molecular target: Acetylcholinesterase (Homo sapiens) (UniProt P22303); assay: Acetylcholinesterase (AChE) small molecule antagonists: enzyme-based qHTS assay (AID 1347397); conditions: Potency: AChE enzyme activity inhibition; outcome: AChE enzyme activity inhibition; series mostly up to 115 µM; activity change, negative = inhibition: at the top concentration; note: nearly all actives have a fitted effect of over 55% in size
Sequence (P22303 whole entry, looked up): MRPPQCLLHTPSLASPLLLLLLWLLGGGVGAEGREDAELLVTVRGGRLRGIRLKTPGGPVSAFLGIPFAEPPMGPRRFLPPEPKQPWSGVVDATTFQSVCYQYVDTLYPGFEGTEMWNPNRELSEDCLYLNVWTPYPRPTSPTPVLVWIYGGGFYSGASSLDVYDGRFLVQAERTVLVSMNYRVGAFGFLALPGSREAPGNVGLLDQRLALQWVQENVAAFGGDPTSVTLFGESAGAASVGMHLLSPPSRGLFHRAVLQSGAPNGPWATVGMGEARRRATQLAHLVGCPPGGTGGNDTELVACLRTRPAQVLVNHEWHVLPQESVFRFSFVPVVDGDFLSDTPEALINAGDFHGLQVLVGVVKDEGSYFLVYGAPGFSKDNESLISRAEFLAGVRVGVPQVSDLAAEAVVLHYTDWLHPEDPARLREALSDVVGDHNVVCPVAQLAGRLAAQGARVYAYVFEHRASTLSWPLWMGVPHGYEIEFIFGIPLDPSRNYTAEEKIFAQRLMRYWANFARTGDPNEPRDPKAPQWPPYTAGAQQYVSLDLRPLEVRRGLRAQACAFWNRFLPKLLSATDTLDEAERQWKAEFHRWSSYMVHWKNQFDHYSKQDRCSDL
Summary of the method: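 Recombinant human AChE, dispensed at 50 mU/mL, was preincubated with Tox21 10K compounds or DMSO vehicle for 30 min at room temperature. DTNB plus acetylthiocholine was then added, and thiocholine was measured colorimetrically after a further 10 min.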
% is set by controls: 0 for no effect and ±100 for the full control effect; potency is the fitted concentration of half-maximal effect.

SMILES | activity change, negative = inhibition | Potency
CC(=O)OC1CCC(C(C)(C)C)CC1 (stereo not drawn) | -0.142% (inactive) | –
[O]=[Bi] | 2.59% [at 10.5 µM] (inactive) | –
CC(N)=O | 1.11% [at 300 µM] (inactive) | –
O=C(O)CCc1nc2ccccc2[nH]1 | 3.16% [at 53 µM] (inactive) | –
NC(=O)c1ccccc1Cl | 0.143% (inactive) | –
CCCCCCCC/C=C\CCCCCCCC(=O)O | – | inactive
O=Cc1ccccc1Cl | -0.273% (inactive) | –
COc1c(Cl)ccc(Cl)c1C(=O)O | – | inactive
C1CCCC1 | 0.146% (inactive) | –
Cc1cccc(NC(=S)N(C)C)c1 | 3.24% (inactive) | –
O=C(O)c1ccc(C(=O)O)c(C(=O)O)c1 | – | inactive
Cc1cc(O)c(C(C)C)cc1Cl | – | inactive
Cc1oc(=O)oc1CN1CCN(c2cc3c(cc2F)c(=O)c(C(=O)O)c2n3C(C)S2)CC1 (stereo not drawn) | 0.882% [at 53 µM] (inactive) | –
CC(COCC(C)OC(=O)c1ccccc1)OC(=O)c1ccccc1 (stereo not drawn) | – | inactive
O[Si](c1ccccc1)(c1ccccc1)c1ccccc1 | 1.77% (inactive) | –
NCCCCCC(=O)O | -0.27% [at 53 µM] (inactive) | –
Oc1ccccc1O | – | inactive
O=C1Nc2cc(Cl)ccc2Oc2ccccc21 | 0.109% [at 53 µM] (inactive) | –
CN(C)c1ccc(C(c2ccccc2)c2ccc(N(C)C)cc2)cc1 | 4.27% (inactive) | –
Cc1cc(O)c2c(c1)C(=O)c1cc(O)cc(O)c1C2=O | – | inactive
OC1CCCC1 | – | inactive
C=C(C)C(N)=O | – | inactive
CC(=O)Nc1ccc(CC(=O)O)cc1 | – | inactive
CC(=O)Nc1ccc(C(=O)O)cc1 | – | inactive
Cc1ccc(S(=O)(=O)O)cc1C | – | inactive
Cc1cc2nc3ccc(=[N+](C)C)cc-3sc2cc1N | – | 4.9 µM (active)
O=C(O)c1cccc(Cl)c1Cl | -0.273% (inactive) | –
COCCOC(=O)C1=C(C)NC(C)=C(C(=O)OC(C)C)C1c1cccc([N+](=O)[O-])c1 (stereo not drawn) | 0.547% [at 53 µM] (inactive) | –

From PubChem BioAssay (Tox21)
